Reference: the supplement of paper PMC7765376
Structures can show the parent of a compound that is named as a salt. In all, about 1,500 compounds were measured (“Excess HSA synergy score (sum over dose matrix of excess over highest single agent)”: median about 43, lowest 2% from about -900 on). The entries come from a sample that favours the lowest values as a whole.

System: PEO-1
Assay: Excess HSA synergy score (sum over dose matrix of excess over highest single agent) (score (summed % response)); higher = less synergy / more antagonism (negative = synergy)
Details: 72 h, read-out: viability/apoptosis luminescence (CellTiter-Glo or Caspase3-Glo / not stated per table)
[1] = matrix design: 6x6, 5-fold dilutions (primary screen)
[2] = matrix design: 10x10, 9-step dilutions (confirmatory)

Row | Compound | Excess HSA synergy score [1] | Excess HSA synergy score [2]
1 | CC(C)(O)CC[C@@H](O)[C@](C)(O)[C@H]1CC[C@@]2(O)C3=CC(=O)[C@@H]4C[C@@H](O)[C@@H](O)C[C@]4(C)[C@H]3CC[C@]12C [20-hydroxyecdysone] + CC[C@H](NC(=O)[C@H](C)NC)C(=O)N1C[C@@H](O)C[C@H]1Cc1c(-c2[nH]c3cc(F)ccc3c2C[C@@H]2C[C@H](O)CN2C(=O)[C@H](CC)NC(=O)[C@H](C)NC)[nH]c2cc(F)ccc12 [Birinapant] | 229 | –
2 | COc1ccnc2[nH]cc(C(=O)C(=O)N3CCN(C(=O)c4ccccc4)C[C@H]3C)c12 + CC[C@H](NC(=O)[C@H](C)NC)C(=O)N1C[C@@H](O)C[C@H]1Cc1c(-c2[nH]c3cc(F)ccc3c2C[C@@H]2C[C@H](O)CN2C(=O)[C@H](CC)NC(=O)[C@H](C)NC)[nH]c2cc(F)ccc12 [Birinapant] | 263 | –
3 | COc1ccc2c(OCc3nnc4ccc(-c5ccccc5)nn34)ccnc2c1 + CC[C@H](NC(=O)[C@H](C)NC)C(=O)N1C[C@@H](O)C[C@H]1Cc1c(-c2[nH]c3cc(F)ccc3c2C[C@@H]2C[C@H](O)CN2C(=O)[C@H](CC)NC(=O)[C@H](C)NC)[nH]c2cc(F)ccc12 [Birinapant] | -55.6 | –
4 | CCC(CC)CC1(C(=O)Nc2ccccc2SC(=O)C(C)C)CCCCC1 [Dalcetrapib] + CC[C@H](NC(=O)[C@H](C)NC)C(=O)N1C[C@@H](O)C[C@H]1Cc1c(-c2[nH]c3cc(F)ccc3c2C[C@@H]2C[C@H](O)CN2C(=O)[C@H](CC)NC(=O)[C@H](C)NC)[nH]c2cc(F)ccc12 [Birinapant] | 134 | –
5 | C[C@H]1[C@H](C)CC[C@]2(C(=O)O)CC[C@]3(C)C(=CC[C@@H]4[C@@]5(C)C[C@@H](O)[C@H](O)[C@@](C)(CO)[C@@H]5CC[C@]43C)[C@H]12 [Asiatic acid] + CC[C@H](NC(=O)[C@H](C)NC)C(=O)N1C[C@@H](O)C[C@H]1Cc1c(-c2[nH]c3cc(F)ccc3c2C[C@@H]2C[C@H](O)CN2C(=O)[C@H](CC)NC(=O)[C@H](C)NC)[nH]c2cc(F)ccc12 [Birinapant] | 84.9 | –
6 | N#CC1(c2cccc(C(=O)Nc3cc(Oc4ccc5nc(NC(=O)C6CC6)sc5n4)ccc3F)c2Cl)CC1 [Takeda-6d] + CC[C@H](NC(=O)[C@H](C)NC)C(=O)N1C[C@@H](O)C[C@H]1Cc1c(-c2[nH]c3cc(F)ccc3c2C[C@@H]2C[C@H](O)CN2C(=O)[C@H](CC)NC(=O)[C@H](C)NC)[nH]c2cc(F)ccc12 [Birinapant] | 135 | –
7 | O[C@@H](CNC[C@H](O)[C@H]1CCc2cc(F)ccc2O1)[C@@H]1CCc2cc(F)ccc2O1 (racemic) [rac Nebivolol hydrochloride] + CC[C@H](NC(=O)[C@H](C)NC)C(=O)N1C[C@@H](O)C[C@H]1Cc1c(-c2[nH]c3cc(F)ccc3c2C[C@@H]2C[C@H](O)CN2C(=O)[C@H](CC)NC(=O)[C@H](C)NC)[nH]c2cc(F)ccc12 [Birinapant] | 50.2 | –
8 | O=C(Nc1ccccc1Br)N[C@@H]1CCN(c2ccc(C(F)(F)F)cn2)C1 + CC[C@H](NC(=O)[C@H](C)NC)C(=O)N1C[C@@H](O)C[C@H]1Cc1c(-c2[nH]c3cc(F)ccc3c2C[C@@H]2C[C@H](O)CN2C(=O)[C@H](CC)NC(=O)[C@H](C)NC)[nH]c2cc(F)ccc12 [Birinapant] | -16.5 | –
9 | C#Cc1cccc(Nc2ncnc3cc(OC)c(OCCCCCCC(=O)NO)cc23)c1 + CC[C@H](NC(=O)[C@H](C)NC)C(=O)N1C[C@@H](O)C[C@H]1Cc1c(-c2[nH]c3cc(F)ccc3c2C[C@@H]2C[C@H](O)CN2C(=O)[C@H](CC)NC(=O)[C@H](C)NC)[nH]c2cc(F)ccc12 [Birinapant] | -55.2 | –
10 | NC(=O)c1c(OCc2c(F)cc(Br)cc2F)nsc1NC(=O)NCCCCN1CCCC1 + CC[C@H](NC(=O)[C@H](C)NC)C(=O)N1C[C@@H](O)C[C@H]1Cc1c(-c2[nH]c3cc(F)ccc3c2C[C@@H]2C[C@H](O)CN2C(=O)[C@H](CC)NC(=O)[C@H](C)NC)[nH]c2cc(F)ccc12 [Birinapant] | 11 | –
11 | C[C@H](NC(=O)C(=O)Nc1ccccc1C(C)(C)C)C(=O)N[C@@H](CC(=O)O)C(=O)COc1c(F)c(F)cc(F)c1F [Emricasan] + CC[C@H](NC(=O)[C@H](C)NC)C(=O)N1C[C@@H](O)C[C@H]1Cc1c(-c2[nH]c3cc(F)ccc3c2C[C@@H]2C[C@H](O)CN2C(=O)[C@H](CC)NC(=O)[C@H](C)NC)[nH]c2cc(F)ccc12 [Birinapant] | – | -606
12 | CCC(=O)NCC[C@@H]1CCc2ccc3c(c21)CCO3 [Ramelteon] + CC[C@H](NC(=O)[C@H](C)NC)C(=O)N1C[C@@H](O)C[C@H]1Cc1c(-c2[nH]c3cc(F)ccc3c2C[C@@H]2C[C@H](O)CN2C(=O)[C@H](CC)NC(=O)[C@H](C)NC)[nH]c2cc(F)ccc12 [Birinapant] | 10.8 | –
13 | CCc1cnn2c(NCc3ccc[n+]([O-])c3)cc(N3CCCC[C@H]3CCO)nc12 + CC[C@H](NC(=O)[C@H](C)NC)C(=O)N1C[C@@H](O)C[C@H]1Cc1c(-c2[nH]c3cc(F)ccc3c2C[C@@H]2C[C@H](O)CN2C(=O)[C@H](CC)NC(=O)[C@H](C)NC)[nH]c2cc(F)ccc12 [Birinapant] | 5.95 | -374
14 | CC(C)(C)c1[nH]cnc1/C=c1\[nH]c(=O)/c(=C/c2ccccc2)[nH]c1=O [Plinabulin] + CC[C@H](NC(=O)[C@H](C)NC)C(=O)N1C[C@@H](O)C[C@H]1Cc1c(-c2[nH]c3cc(F)ccc3c2C[C@@H]2C[C@H](O)CN2C(=O)[C@H](CC)NC(=O)[C@H](C)NC)[nH]c2cc(F)ccc12 [Birinapant] | -109 | –
15 | N[C@@H](CSC(c1ccccc1)(c1ccccc1)c1ccccc1)C(=O)O [S-Trityl-L-cysteine] + CC[C@H](NC(=O)[C@H](C)NC)C(=O)N1C[C@@H](O)C[C@H]1Cc1c(-c2[nH]c3cc(F)ccc3c2C[C@@H]2C[C@H](O)CN2C(=O)[C@H](CC)NC(=O)[C@H](C)NC)[nH]c2cc(F)ccc12 [Birinapant] | -23.2 | –
